Measured values reported in PMC5540273 (PLoS ONE, 2017).
Read-outs that look alike come from different tables or passages of the source.

Legend:
[1] = system: ZAK; conditions: concentration: 1 μM, replicates: in singlicate; n = 1
[2] = system: ZAP70; conditions: concentration: 1 μM, replicates: in singlicate; n = 1
[3] = system: T1, p38-alpha; conditions: n = 1
T1 construct: gene MAPK14

[4] = system: T2, p38-beta; conditions: concentration: 1 μM, replicates: in singlicate; n = 1
T2 construct: gene MAPK11

[5] = system: p38-delta; conditions: concentration: 1 μM, replicates: in singlicate; n = 1
[6] = system: T3, p38-gamma; conditions: concentration: 1 μM, replicates: in singlicate; n = 1
T3 construct: gene MAPK12

[7] = concentration: 1 μM, replicates: in singlicate
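Also: KINOMEscan kinase panel screen.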

SMILES	%Inh [1] [%]	%Inh [2] [%]	%Inh [3, 7] [%]	%Inh [4] [%]	%Inh [5] [%]	%Inh [6] [%]	%Inh ([3]; 1 µM) [%]
Fc1cc(Cl)ccc1Nc1ccnc2cc(-c3ccc(CN4CCOCC4)o3)ccc12 [GW560109]	50	3	28	0	25	0	–
Cc1cccc(Nc2nc(NCCN)ncc2C(N)=O)c1 [GSK1292139]	0	74	45	0	24	0	–
Cn1cc(-c2ccc3c(c2)CCN3C(=O)Cc2cc(F)cc(F)c2F)c2c(N)ncnc21 [GSK2634140]	0	0	0	0	14	2	–
COc1cc(Nc2nccc(N3CCC(NC(=O)Nc4ccc5c(c4)OCO5)C3)n2)cc(OC)c1OC (stereo not drawn) [GSK1379766]	34	0	0	0	24	0	–
COc1ccc(NC(=O)c2ccoc2)cc1-c1ccc(C(=O)NCC2CC2)cc1 [GW810437]	2	36	10	1	0	0	–
COc1cccc(CC(=O)N2CCc3cc(-c4cn(C)c5ncnc(N)c45)ccc32)c1 [GSK2608899]	0	0	0	0	48	0	–
CSc1ccc(NC2=C(c3ccc(Cl)cc3)C(=O)NC2=O)cc1 [SB-317658]	28	0	0	12	11	0	–
CNc1nccc(-c2ccc3c(N)n[nH]c3c2)n1 [GSK2206003]	22	0	6	0	22	25	–
COc1cccc2c(-c3ccncc3)c(-c3ccc(F)cc3)nn12 [GW468513]	16	9	99.9	82	34	0	–
CCNc1nccc(-c2c(-c3ccc(F)cc3)ncn2C2CCN(C)CC2)n1	7	0	99.8	63	0	36	–
Cn1cc(-c2ccc3c(c2)CCN3C(=O)Cc2cc(F)cc(C(F)(F)F)c2)c2c(N)ncnc21 [GSK2635225]	11	0	0	0	46	0	–
CC(C)NCC(Cc1ccccc1)NC(=O)c1cc(Br)c(-c2ccnc3[nH]ccc23)s1.Cl.Cl (stereo not drawn) [GSK1383281]	73	0	0	0	16	0	–
NCCC(NC(=O)c1cc(Br)c(-c2ccnc3[nH]ccc23)s1)c1ccccc1.O=C(O)C(F)(F)F.O=C(O)C(F)(F)F (stereo not drawn) [GSK1307810]	10	0	8	0	21	0	–
CN(C)CCNS(=O)(=O)c1ccc(-c2ccnc3[nH]ccc23)cc1 [GSK977620]	83	0	0	1	39	0	–
CN(c1ccc(NC(=O)N2CCN(CCCN3CCOCC3)CC2)cc1)c1ccnc(Nc2ccc(CS(C)(=O)=O)cc2)n1.Cl [GW830899]	5	0	9	0	0	41	–
Cc1cc(-c2c(-c3ccc(F)cc3)ncn2CCCN2CCOCC2)nc(N)n1 [SB-222517]	13	15	22	17	0	27	–
Fc1cc(Cl)ccc1Nc1ccnc2cc(-c3ccc(CN4CCSCC4)o3)ccc12 [GW560106]	52	0	35	0	36	0	–
COc1ccc(C)c(Nc2ccnc(Nc3ccc(-c4cnc[nH]4)cc3)n2)c1.Cl [GW784041]	92.4	0	0	14	11	42	–
CC(C)c1nc(-c2cccc(NS(=O)(=O)c3c(F)cccc3F)c2)c(-c2ccnc(Nc3ccc(N4CCOCC4)nc3)n2)s1.Cl [GSK1723980]	98.6	0	27	10	0	0	–
COc1cccc(NC(=O)NCCNc2ccnc(Nc3ccc(F)cc3)n2)c1 [GSK1379879]	34	17	0	0	59	0	–
O=C(Nc1n[nH]c2nc(-c3ccccc3O)ccc12)C1CC1 [SB-711880]	0	0	0	0	0	39	–
Cc1ccc(NC(=O)c2ccnc(N3CCCCC3)c2)cc1-c1ccc(C(=O)NCC2CC2)cc1 [GW775610]	21	0	99.9	100	2	62	–
N#Cc1cnc2cc(-c3cnc(CNCCN4CCOCC4)s3)ccc2c1Nc1ccc(Oc2ccccc2)cc1 [GW664114]	95.6	59	0	0	37	0	–
Cl.O=C(Nc1ccc(Oc2ccc3[nH]c(NC(=O)c4ccco4)nc3c2)cc1)Nc1cc(C(F)(F)F)ccc1F [GW683134]	99.2	0	65	74	39	0	–
Cc1cccc(Nc2nc(N[C@H]3CCCC[C@H]3N)ncc2C(N)=O)c1.Cl [GSK986310]	0	92.9	0	0	45	0	–

SMILES	%Inh [1] [%]	%Inh [2] [%]	%Inh [3, 7] [%]	%Inh [4] [%]	%Inh [5] [%]	%Inh [6] [%]	%Inh ([3]; 1 µM) [%]
Cl.Cl.NCC(NC(=O)c1cc(-c2cccnc2)c(-c2ccnc3[nH]ccc23)s1)c1ccccc1 (stereo not drawn) [GSK1323434]	7	0	31	0	21	32	–
O=C1NC(=O)C(c2ccccc2Cl)=C1Nc1cccc(Cl)c1 [SB-342409]	21	0	0	0	28	0	–
CN(C)CCOc1ccc(-c2cc(-c3ccc(Cl)c(O)c3)c(-c3ccncc3)[nH]2)cc1.Cl.Cl [SB-684387]	20	20	54	70	19	23	–
Cc1ccc(C)c(NC(=O)Nc2ccc(C)c(-c3ccc(C(=O)Nc4ccncc4)cc3)c2)c1 [GSK1398473]	70	0	0	0	38	0	–
CN1CCN(Cc2ccc(NC(=O)Nc3ccc(N(C)c4ccnc(Nc5ccc(CS(C)(=O)=O)cc5)n4)cc3)cc2)CC1.Cl [GW827654]	21	52	0	0	0	48	–
CC(C)(C)c1ccc(C(=O)Nc2cn3cc(-n4ccnc4)ccc3n2)cc1	7	0	11	9	21	0	–
CN(c1ccc2c(c1)nc(NCc1ccccc1)n2C)c1ccnc(Nc2ccc(CS(C)(=O)=O)cc2)n1.Cl [GW811603]	4	27	2	0	27	0	–
O=C(O)C(F)(F)F.O=c1[nH]ccc2nc(N[C@@H]3CCNC3)nc(Nc3ccc4c(c3)S(=O)(=O)CC4)c12 [GSK2181306]	0	1	0	0	44	23	–
Cc1ccc(NC(=O)c2cccc(N3CCCCC3)c2)cc1-c1ccc(C(=O)NCC2CC2)cc1 [GSK1917008]	33	0	99.9	99.4	46	50	–
COc1cc(Nc2nccc(N3CCC(NS(=O)(=O)c4ccc(NC(C)=O)cc4)CC3)n2)cc(OC)c1OC [GSK1379825]	64	5	0	52	11	0	–
COc1cccc(C2=C(Nc3cccc(O)c3)C(=O)NC2=O)c1 [SB-390771]	38	5	0	0	45	18	–
Cn1cc(-c2cnc(N)c3c(-c4ccc5c(c4)CCN5C(=O)Cc4ccccc4)csc23)cn1 [GSK2593074]	59	0	8	1	0	14	–
CN(C)c1ncnc2nc[nH]c12 [SKF-31736]	0	7	7	0	0	2	–
Cc1ccc(-c2ccc3occ(-c4ccc(S(C)=O)cc4)c3c2)nn1 (stereo not drawn)	0	13	0	10	0	0	–
O=C(Nc1n[nH]c2cc(-c3cccs3)ccc12)C1CC1 [SB-731284]	22	12	0	0	0	22	–
CC(C)c1nc(-c2ccc(F)c(NS(=O)(=O)c3c(F)cccc3F)c2)c(-c2ccnc(Nc3ccc(N4CCOCC4)nc3)n2)s1 [GSK1804250]	98.3	0	96	38	57	1	–
Cc1ccccc1CC(=O)N1CCc2cc(-c3cn(C)c4ncnc(N)c34)ccc21 [GSK2603346]	0	0	0	0	27	0	–
COC(=O)Nc1nc2ccc(Oc3ccc(NC(=O)Nc4cc(C(F)(F)F)ccc4F)cc3)cc2[nH]1.Cl [GW654607]	98	0	88	70	65	9	–
COc1cccc(-c2nc(-c3ccccc3)[nH]c2-c2ccncc2)c1 [SB-610250]	5	0	98.2	32	44	0	–
Cc1ccc(Nc2ccnc(Nc3ccc(C)c(F)c3)n2)cc1O.Cl [GW582868]	2	0	0	0	30	0	–
Cc1nn2c(=O)cc(N3CCO[C@H](C)C3)nc2n1Cc1cccc(Cl)c1Cl [GSK2373693]	15	0	66	0	15	0	–
CCn1c(-c2nonc2N)nc2c(-c3ccccc3)ncc(OCCCN)c21.O=C(O)C(F)(F)F.O=C(O)C(F)(F)F [GSK260205]	0	0	99.5	65	26	2	–
COC(=O)Nc1nc2cc(Oc3ccc(NC(=O)Nc4cccc(SC)c4)cc3)ccc2[nH]1.Cl [GW697999]	96.3	0	54	0	28	4	–
Cc1ccc(O)cc1Nc1ccnc2ccc(C(C)(C)C)cc12 [GW856805]	0	15	1	16	0	41	–
Cc1ccc(NC(=O)c2ccc(Cl)c(Cl)c2)cc1-c1ccc(C(=O)Nc2ccncc2)cc1 [GSK1398460]	49	0	0	12	24	0	–

SMILES	%Inh [1] [%]	%Inh [2] [%]	%Inh [3, 7] [%]	%Inh [4] [%]	%Inh [5] [%]	%Inh [6] [%]	%Inh ([3]; 1 µM) [%]
N#CC1(c2cccc(C(=O)Nc3cccc(Oc4ccc5nc(NC(=O)C6CC6)sc5n4)c3)c2)CC1	90	0	40	36	0	26	–
Cl.Cl.NC(CNC(=O)c1cc(Br)c(-c2ccnc3[nH]ccc23)s1)c1ccccc1 (stereo not drawn) [GSK1322949]	11	0	23	0	14	50	–
CC(=O)Nc1cn2nc(Oc3cccc(NC(=O)c4cccc(C(F)(F)F)c4)c3)ccc2n1	98.6	0	32	28	0	34	–
Nc1cccc(-c2ccc3c(N)n[nH]c3c2)c1 [GSK2193613]	11	0	6	0	17	45	–
COC(=O)Nc1nc2ccc(Oc3ccc(CC(=O)Nc4cc(C(F)(F)F)ccc4F)cc3)cc2[nH]1 [GW680903]	91.6	38	6	0	47	0	–
CCNC(=O)/C=C/c1n[nH]c2cc(Sc3ccccc3C(=O)NC)ccc12	48	0	13	11	18	16	–
O=C(Nc1n[nH]c2nc(-c3ccccc3)ccc12)C1CC1 [SB-708999]	15	19	10	29	25	2	–
CCOc1nccc(-c2c(-c3ccc(F)cc3)ncn2C2CCNCC2)n1 [SB-249175]	15	32	99.3	100	4	43	–
Nc1ncc(-c2ccc3nccc(-c4ccncc4)c3c2)cc1S(=O)(=O)N1CCCCC1 [GSK1693850]	22	0	0	0	36	22	–
O=C(O)C(F)(F)F.O=c1[nH]ccc2nc(N[C@@H]3CCNC3)nc(Nc3cc(Cl)cc(Cl)c3)c12 [GSK2188764]	0	1	0	0	18	23	–
Nc1ncnc2scc(-c3ccc(NC(=O)Cc4cc(F)ccc4F)cc3)c12.O=C(O)C(F)(F)F [SB-731254-M]	4	0	0	7	0	41	–
c1ccc(Oc2ccc(Nc3ccnc4cc(-c5ccc(CN6CCCCC6)o5)ccc34)cc2)nc1 [GW567143]	66	0	0	0	0	0	–
Cc1cc(-c2ccnc(Nc3cccc(C#N)c3)n2)cc(C)c1O [GSK1440913]	16	2	0	0	99.7	91.6	–
CS(=O)(=O)c1cccc(CNc2nc(Nc3ccc4c(c3)CCC(=O)N4)ncc2C(F)(F)F)c1	0	43	3	0	8	4	–
O=C(Nc1n[nH]c2nc(-c3cccc(O)c3)ccc12)C1CC1 [SB-711805]	25	23	7	18	0	12	–
COc1cc(Nc2ccnc3cc(-c4ccncc4)ccc23)cc(OC)c1OC.Cl [GW494610]	49	8	52	66	2	0	–
CN(c1ccc(NC(=O)Nc2cccc(Cl)c2)cc1)c1ccnc(N)n1.Cl [GW830707]	0	0	0	6	0	0	–
Cc1ccc(O)cc1Nc1ccnc2cc(-c3ccc(CN4CCCCC4)o3)ccc12 [GW557777]	75	0	15	6	0	18	–
O=C(Nc1c(F)cccc1F)c1cc(C(=O)c2ccccc2F)c[nH]1 [GSK1326180]	0	0	–	15	0	7	47
Cl.N#CCc1ccc(Nc2nccc(Nc3ccc(Oc4ccccc4)cc3)n2)cc1 [GW639905]	45	0	0	0	5	0	–
CN(c1ccc(F)c(NC(=O)c2cccc(OC(C)(C)C#N)c2Cl)c1)c1ccc2nc(NC(=O)C3CC3)sc2n1	64	0	70	6	0	37	–
CCn1cnc2c(NCc3ccccc3)ncnc21 [SKF-96418]	0	30	0	0	0	0	–
Nc1ncc(-c2cn[nH]c2)c2scc(-c3ccc4c(c3)CCN4C(=O)Cc3ccccc3)c12 [GSK2593067]	50	4	0	0	15	0	–
COc1ccc(C2=C(Nc3cccc(O)c3)C(=O)NC2=O)cc1 [SB-390766]	7	0	23	0	94.4	0	–
